Screening data: PubChem, National Center for Advancing Translational Sciences (NCATS)
NIH3T3 tox: kills NIH 3T3 cells; 94,000 compounds, 4.3% hits; AID 1345082; NIH 3T3 viability, CellTiter-Glo ATP luminescence, 48-72 h; Potency, µM (top dose mostly 96.7 µM), without a hit: top-dose activity change, negative = cytotoxicity, hits mostly inhibitors; note: nearly all actives have a fitted effect of over 55% in size
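First NIH 3T3 cells are plated at 400 cells/well; next compound is pinned in; then plates incubate 48 or 72 hr at 37 °C; finally CellTiter-Glo is added and luminescence read after 10 min.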
FLuc inh: Photinus pyralis luciferase inhibition; P08659; purified P. pyralis luciferase, luminescence, biochemical; Potency, µM (highest dose often 115 µM), actives largely listed as inhibitors; 76,000 compounds, 2.5% hits; AID 1347043; note: nearly all actives have a fitted effect of over 65% in size
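Luminescence read by CCD imaging after purified firefly luciferase (10nM final) was added to substrate buffer holding 10uM D-luciferin and 10uM ATP, pH 7.5, pre-dosed with compound.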
hNpr1 antagonist: blocks ANP-stimulated signaling of human Npr1 receptor; 76,000 compounds, 1.6% hits; HEK293 hNpr1 GloSensor cGMP, ANP-stimulated luminescence; P16066; Potency, µM (doses to about 46.3 µM), for inactives: top-dose activity change, negative = inhibition, most hits filed as inhibitors; calls by dose curve; note: nearly all actives have a fitted effect of over 60% in size
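HEK293 cells stably expressing human Npr1 and cGMP GloSensor pGS-40F, loaded 2 h with 2% GloSensor reagent, given compound 30 min at room temperature. Luminescence read before and 20 min after 0.1 nM hNppA.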
HEK cytotox: HEK 293 cell cytotoxicity; AID 1345083; Potency, µM (series often up to 115 µM), inactives show at the top dose activity change, negative = cytotoxicity, hits mostly inhibitors; 94,000 compounds, 6.6% hits; HEK 293 viability, ATP luminescence (CellTiter-Glo), 48-72 h; note: nearly all actives have a fitted effect of over 60% in size
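HEK 293 cells at 250 cells/well were exposed to compounds by pintool transfer for 48 or 72 hr at 37 degree Celsius, 5% CO2. Viability was read as ATP-coupled luminescence with CellTiter-Glo after 10 min at room temperature.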
GPT2 inhibitor: blocks human glutamate pyruvate transaminase 2. Recombinant GPT2, coupled pyruvate oxidase/HRP Amplex Red fluorescence. Potency, µM (top dose mostly 57.7 µM), for the others: at the top dose activity change, negative = inhibition, most hits filed as inhibitors. Q8TD30. AID 1671188. 100,000 compounds, 0.25% hits; note: nearly all actives have a fitted effect of over 60% in size
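GPT2 10ng/uL, a-KG 250uM, L-Ala 2mM, HEPES pH7.5 + 0.0001% Tween; 30 min RT. Then Amplex mix (PO/HRP/ThPP), 30 min RT dark, fluorescence. AOA 50uM used as positive control.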
* marks the source's active call; other numbers are inactive results; i = inactive; ? = inconclusive; . = no result given; ! = not confirmed by another sample; [ ] = dose if it differs, or a comment. Shown are actives, neighbours in structure and some others; about 10% of the full set was active somewhere. Unless noted, calls come from the whole dose curve; as a rule, active = well fitted curve in the direction sought with a large enough effect; inconclusive = small, poorly fitted or top-dose-only effect, or another doubt; inactive = no such curve, though single readings can be large; an effect the other way counts as inactive or inconclusive. % is set by controls: 0 for no effect and ±100 for the full control effect; potency is the fitted concentration of half-maximal effect.

SMILES	NIH3T3 tox	FLuc inh	hNpr1 antagonist	HEK cytotox	GPT2 inhibitor
O=C1NC2(CCN([S+](=O)([O-])c3ccccc3)C2)Oc2ccccc21 (centres undefined)	?	i	7%[70.6 µM]	?	i
O=C(C[C@@H]1CCNC[C@@H]1Cc1cc(CN2CCOCC2)on1)NCCN1CCOCC1	-4%	i	7%	-3%	-13%
CCNC(=O)O[C@H]1C(=O)N(C)C2(CCN(C(=O)C(C)C)CC2)[C@@H]1C(=O)NC	?	.	.	-9%	.
Cc1cccc2c1O[C@H]1[C@H](CO)CN([S+](=O)([O-])c3cccs3)[C@@H]21	-30%	.	.	?	.
COc1cccc(Nc2ncc3c(n2)C(C)(C(=O)Nc2nc(C)cs2)CC3)c1 (centres undefined)	?	i	-27%[70.6 µM]	50µM*	4%[88.5 µM]
C#CCNC(=O)C1CCCN1C(=O)c1cccc(-c2cccc(OC)c2)c1 (centres undefined)	?	.	.	?	-18%
COCC(=O)N1CCC(C(=O)N2CCC(c3nc4ncccc4[nH]3)CC2)C1 (centres undefined)	1%	.	.	2%	i
COc1ccc(-c2c(C(=O)NC3CCCCCC3)nc3sccn23)cc1	-22%	.	.	45µM*	1%
CC(C)c1ccc(CN2C[C@@H]3[C@H](C2)N(Cc2ccccc2)C(=O)C(C)(C)[S+]3(=O)[O-])cc1	?	i	-1%	?	-10%
COc1ccc(CC2CCOC3(CCN(C(=O)c4ccco4)CC3)C2)cc1 (centres undefined)	?	.	.	50µM*	i
O=c1cc(N2CCOCC2)oc2c(-c3cncnc3)nccc12	?	i	3%[70.6 µM]	-1%[172 µM]	i
O=C(c1ccccc1F)N1CCC(C(=O)N2CCC(c3nc4ncccc4[nH]3)CC2)C1 (centres undefined)	-5%	.	.	-17%	i
Cc1ccsc1C(=O)N1CCC(CCC(=O)N2CCC(Cc3ccccc3)CC2)CC1	?	i	?	45µM*	-5%
O=C(Nc1ccc([C@@H](O)[C@H]2COCC(=O)N2Cc2ccccc2F)cc1)c1cccs1	-8%	i	1%	-24%	3%
COc1ccc(NC(=O)c2ccc(Cn3ccn4nc5c(c4c3=O)CCCC5)cc2)cc1OC	?	i	-4%	?	1%
O=c1n(-c2ccc([N+](=O)[O-])cc2)nc2n1CCN(Cc1ccc(C(F)(F)F)cc1)C2	?	i	14µM*	35µM*	-2%
CC(C)(C)C(=O)N1CCC2(CC1)CCN(Cc1cccs1)c1ccccc1O2	?	i	-27%	35µM*	-3%
O=C(C1CCCC1)N1CC(N(Cc2ccccn2)C(=O)Nc2ccccc2)C1	?	.	.	-24%	i
COc1ccc(-c2cc(C(=O)N3C[C@@H](Oc4ccccc4)C[C@H]3C(=O)NC3CC3)[nH]n2)cc1	-5%	i	4%	i	i
O=C1OCCCN1CCNc1ccc(-c2nc(-c3ccccc3F)no2)cn1	-37%	35µM*	-25%	?	i
O=c1[nH]c(C2CCCN(Cc3cccc(-c4ccsc4)c3)C2)nc2ccc(F)cc12 (centres undefined)	28µM*!	i	-21%	22µM*	i
CC1=C[C@@H](CNCc2ccco2)[C@H](C(C)C)C[C@H]1Cc1nnc(C(C)(C)C)o1	100µM*	i	1%[70.6 µM]	63µM*	-3%[88.5 µM]
CC(=O)c1ccc(NC(=O)Cn2c(-c3ccc(Cl)cc3)nc(C)cc2=O)cc1	?	i	-17%	45µM*	i
COC[C@@H]1CN(Cc2cccc(OC)c2OC)C[C@H]1c1ccncc1	?	i	-17%	40µM*	i
COc1ccccc1C(=O)N1CCCC1C(=O)N1CCC(c2nc3ncccc3[nH]2)CC1 (centres undefined)	?	.	.	-2%	-41%
SMILES	NIH3T3 tox	FLuc inh	hNpr1 antagonist	HEK cytotox	GPT2 inhibitor
CCN1CCC2(CC1)Cc1ccccc1CN(S(=O)(=O)c1ccccc1)C2	32µM*	.	.	-24%	0%
c1ccc(OCC2CN(Cc3ccc4[nH]ccc4c3)CC23CN(c2ccccc2)C3)cc1 (centres undefined)	25µM*	i	?	28µM*	-33%[88.5 µM]
Cn1ncc2c(C(=O)NC3CC3)cc(-c3ccc(Cl)cc3Cl)nc21	?	.	.	?	-5%
COc1ccc(CNC(=O)c2cc3c(n2C)CCN(Cc2ccccc2)C3)cc1OC	-27%	i	?	40µM*	i
Cc1noc(C)c1-c1cc2cc(CO)oc2c(NC2CCN(C)CC2)n1	45µM*	i	-22%[70.6 µM]	?	-7%[88.5 µM]
CN(C)C[C@@H]1CN(Cc2ccccn2)C[C@H]1NC(=O)c1ccc(Cl)s1	-9%	i	-1%	79µM*	i
CC(C)Cn1c(=O)c(C(=O)N2CCC(c3ccccc3)CC2)nc2cccnc21	?	.	.	?	i
CCOc1ccc(C(=O)N2CCC(Cc3nc(-c4cnccn4)no3)CC2)cc1	?	i	-8%	-27%	i
Cc1ccc(Nc2ccnc(N3CCC(NC(=O)c4ccc(F)cc4)CC3)n2)cc1	35µM*	.	.	?	-2%
COCCOc1ccc2c(n1)CCN(C(=O)CCC1CCCC1)C2	-25%	?	11µM*	?	-3%
Cc1ccc([S+](=O)([O-])NC2CCCN(CCn3nc4n(c3=O)CCCC4)C2)cc1 (centres undefined)	-3%	.	.	-2%	.
COc1ccccc1Nc1ccnc(N2CCCC(C(=O)NCCc3ccc(F)cc3)C2)n1 (centres undefined)	?	.	.	?	i
CCc1ccc(C(=O)N2CCC(Oc3nccnc3N(C)C)C2)cc1 (centres undefined)	-4%	?	-18%	?	?
CS(=O)(=O)N1CCC(Cc2ccc(C(=O)NCCN3CCOCC3)cc2)CC1	4%	i	-1%	i	-4%
O=C(NC1CCCN(c2ccc3nnc(-c4ccccc4)n3n2)C1)c1ccc(F)cc1 (centres undefined)	-26%	.	.	i	.
CC(C)CNC(=O)c1cn2cc(-c3ccccc3)sc2n1	?	.	.	71µM*	-10%[88.5 µM]
Cn1cc(-c2cc(=O)c3ccnc(NC4CCOCC4)c3o2)cn1	?	i	5%[70.6 µM]	-2%[172 µM]	?
CC(=O)c1cccc(NC(=O)CN2C(=O)NC3(CCC(C(C)(C)C)CC3)C2=O)c1 (centres undefined)	40µM*	i	0%	?	i
Cc1cc(C)n2nc(C(=O)N3CCN4C(=O)CN(C)C(=O)C4C3)cc2n1 (centres undefined)	-28%	i	1%	i	i[11.5 µM]
O=C(NCc1ccc(F)cc1)c1cc(-c2cccs2)c2cccn2n1	?	.	.	?	1%
